Assay outcomes as filed in PubChem BioAssay.
Only some compounds are listed: those with a hit (about 1.7% of all), similar ones and a draw of the others.
p53ts 39C tox: cytotoxicity in p53ts cells at nonpermissive temperature. H1299-p53A138V viability at 39C, ATP luminescence, 24 h. Potency, µM (doses to about 46.1 µM), usual class: cytotoxic. hit rate 1.5% among 130,000; also: nearly all actives have a fitted effect of over 55% in size
Peg3 imprint: induces erasure of genomic imprints in mouse ES cells. hit rate 0.02% among 110,000. mouse ES Peg3-LacZ reporter, beta-gal luminescence, 40 h. Potency, µM (top dose mostly 60.7 µM), most hits filed as activators
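Readout: BetaGlo luminescence (5 min, room temp) for LacZ from the normally silent maternal Peg3 allele in female Peg3LacZ-Neo ES cells. Cells 300/well, 40 h, 37C, 5% CO2. Data normalized per plate to negative controls.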
p53ts 32C kill: cytotoxicity in p53ts cells at permissive temperature; H1299-p53A138V at 32C, ATP luminescence viability, 24 h; Potency, µM (series often up to 46.1 µM), actives largely listed as cytotoxic; hit rate 0.93% among 130,000; also: nearly all actives have a fitted effect of over 55% in size
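ATP-content luminescence (ATPlite) read-out after 24 h compound exposure at 32C in H1299-p53A138V cells (600/well). Tested up to 46 uM. Normalized to DMSO (0%) and 100 uM tamoxifen (100% killing); Hill-fit AC50.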
IkB signaling: suppresses IkB signaling in ABC-DLBCL reporter cells; hit rate 0.04% among 110,000; Potency, µM (series often up to 57.1 µM); ABC-DLBCL IkBa-CBG/CBR dual luciferase ratio, 4 h; response scale: scaled: untreated 0%, proteasome inhibitor 100%; AID 445; active = well fitted curve in the direction sought with a large enough effect in the signal ratio, not every such curve was filed as active; inconclusive = small, poorly fitted or top-dose-only effect, or a change in a side signal; the % refers to the signal ratio;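 also: the direction sought is a rising ratio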
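Curves were fitted separately to fusion (green), unfused (red) and ratio luminescence, then classed by r2, magnitude and activity. Cells: OCI-Ly3, 4 h compound plus doxycycline at 37C; 10 uM MG-132 defined full response.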
Hits are given with their value; – = inactive; ? = inconclusive; · = no result shown; ! = repeats disagree; [ ] = remark or other dose. Unless noted, calls follow the shape of the dose curve; as a rule, active = well fitted curve in the direction sought with a large enough effect; inconclusive = small, poorly fitted or top-dose-only effect, or another doubt; inactive = no such curve, though single readings can be large; an effect the other way counts as inactive or inconclusive.

SMILES | p53ts 39C tox | Peg3 imprint | p53ts 32C kill | IkB signaling
COc1ccc(-c2cc(=O)c3cc(OCC(=O)OC(C)C)ccc3o2)cc1 | 3.2µM | –[10.9 µM] | 3.2µM | ?
CCCCOc1ccc(CN2C(=O)C(=O)c3cc(C)ccc32)cc1OC | 10µM | –[10.9 µM] | – | –
O=C1C(Cl)=C(Cl)C(=O)C(Cl)=C1Cl | ? | – | 5µM | ?
CC(C)C[C@H]1C(=O)N2CCC[C@@H]2[C@]2(O)O[C@](NC(=O)[C@H]3C=C4c5cccc6[nH]cc(c56)C[C@H]4N(C)C3)(C(C)C)C(=O)N12 | · | · | · | –[11.4 µM]
Nc1ccccc1O.O.O=C(O)[C@H]1[O][Sb][O][C@H]1C(=O)O | ? | 0.32µM | –[9.22 µM] | ?
Cc1ccc2oc(-c3ccc(Cl)cc3)c(O)c(=O)c2c1 | ? | –[10.9 µM] | – | 5µM
CC(=O)OC1CC(OC(C)=O)[C@]2(C)C(CC(OC(C)=O)[C@]3(C)C2CC[C@@]2(C)C(c4ccoc4)C[C@H]4O[C@]432)C1(C)C (stereo not given in full) | – | – | – | ·
C[C@@H]1CC[C@@]2(OC1)O[C@H]1[C@@H](O)[C@H]3[C@@H]4CC[C@H]5C[C@@H](O[C@@H]6O[C@H](CO)[C@H](O[C@@H]7O[C@H](CO)[C@@H](O)[C@H](O[C@@H]8OC[C@@H](O)[C@H](O)[C@H]8O)[C@H]7O[C@@H]7O[C@H](CO)[C@@H](O)[C@H](O[C@@H]8O[C@H](CO)[C@@H](O)[C@H](O)[C@H]8O)[C@H]7O)[C@H](O)[C@H]6O)[C@H](O)C[C@]5(C)[C@H]4CC[C@]3(C)[C@H]1[C@@H]2C | 13µM | – | –[1.84 µM] | ?
Nc1nc2c(ncn2[C@@H]2O[C@H](CO)[C@@H](O)[C@@H]2O)c(=[SH+])[nH]1.O=[N+]([O-])c1ccc(O)[c]([Hg])c1 | · | –[10.9 µM] | · | ·
CN1CCN(C(=O)COc2ccc(-c3nc4ccccc4s3)cc2)CC1 | 0.79µM | – | 1µM | –
CC1=CC(=O)c2c(O)cccc2C1=O | 10µM | – | 6.3µM | ·
COC1=C[C@H]2[C@@H]3Cc4ccc(OC)c(O)c4[C@@]2(CCN3C)CC1=O | · | · | · | –[11.4 µM]
CC[C@H](CO)NC(=O)[C@@H]1C=C2c3cccc4c3c(cn4C)C[C@@H]2N(C)C1 | – | · | – | –
C=C1C/C(=C\C)C(=O)O[C@@H]2CCN3CC=C(COC(=O)[C@]1(C)O)[C@H]23 | · | · | · | –[11.4 µM]
Ic1ccccc1CN[C@@H]1C2CCN(CC2)[C@H]1C(c1ccccc1)c1ccccc1 | 20µM | · | ? | –
O=C1C=CC(=O)c2c1ccc1c2ccc2ccccc21 | – | – | 10µM | ?
C=C[C@@H]1CN2CC[C@@H]1C[C@H]2[C@H](O)c1ccnc2ccccc12 | · | · | · | –[11.4 µM]
Cc1ccc(Cl)cc1NC(=O)NCc1cccn1Cc1ccc(F)cc1 | 10µM | –[10.9 µM] | ? | –
Nc1ccc(CCN2CCN(c3cccc(C(F)(F)F)c3)CC2)cc1 | – | – | – | –
OC[C@H]1CCCN2CCCC[C@@H]12 | · | · | · | –[11.4 µM]
CC(=O)OC1C[C@@]2(C)C(c3ccoc3)C[C@H]3O[C@@]32[C@@]2(C)C(=O)C(O)=C3C(C)(C)C(=O)C=C[C@]3(C)C12 (stereo not given in full) | ? | – | 1.6µM | ·
C[C@@H](Cc1ccccc1)NCCC(c1ccccc1)c1ccccc1 | 13µM | – | – | –
CC(CCc1ccccc1)NC(C)C(O)c1ccc(O)cc1 (stereo not given) | – | – | – | ·
O=C(O)[C@@H](O)[C@@H](O)[C@@H]1[O][Sb][O][C@@H]1CO | –[9.22 µM] | · | –[9.22 µM] | –[11.4 µM]
Cc1cc2c(C(C)C)c(O)c(O)c(C=O)c2c(O)c1-c1c(C)cc2c(C(C)C)c(O)c(O)c(C=O)c2c1O | 20µM | – | 20µM! | ?
SMILES | p53ts 39C tox | Peg3 imprint | p53ts 32C kill | IkB signaling
CC(C)[C@@]1(NC(=O)[C@@H]2C[C@H]3c4cccc5[nH]cc(c45)C[C@@H]3N(C)C2)O[C@@]2(O)[C@H]3CCCN3C(=O)[C@@H](Cc3ccccc3)N2C1=O | · | · | · | –[11.4 µM]
CN(C)C(=S)SSC(=S)N(C)C | – | – | –[1.84 µM] | 6.3µM
C=CCCN1C[C@@H]2C[C@H](C1)c1cccc(=O)n1C2 | · | · | · | –[11.4 µM]
COc1ccc(NC(C)=O)cc1NC(=O)c1cccn(Cc2ccccc2)c1=O | – | –[10.9 µM] | – | ?
Nc1ccccc1C(=O)O | – | – | –[1.84 µM] | –
COc1ccccc1NC(=O)c1oc2ccccc2c1NC(=O)c1ccccc1C(F)(F)F | 16µM | –[10.9 µM] | ? | –
OCCN1CCN(CCCN2c3ccccc3Sc3ccc(C(F)(F)F)cc32)CC1 | 13µM! | – | ? | –
CO[C@@H]1CC=C2CCN3CCC4=C(CC(=O)OC4)[C@]23C1 | – | · | – | –
